Data from PubChem BioAssay (NCATS).
Several values for one entry are separate records, joined by “and”; a condition that tells them apart may be missing. Equal entries are not always repeated. Inconclusive results are not listed. Activity calls are given as the source filed them. Calls follow the shape of the dose curve; as a rule, active = well fitted cell-killing curve with a large enough effect; inconclusive = small, poorly fitted or top-dose-only effect; inactive = flat fitted curve, though single readings scatter.

Experiments:
[1] = Cellular viability qHTS for adrenocortical cancer (ACC) cell line SW-13 (AID 1963989); conditions: SW-13 ACC cells viability, CellTiter-Glo, 48 h; activity (max response): active compounds read low; also: nearly all actives have a fitted effect of over 65% in size;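 as to activity (max response): cells grown in serum-free medium with ITS supplement; % is scaled to controls: 0 for no effect and ±100 for the full control effect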
Summary of the method: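 Viability was read as CellTiter-Glo luminescence after 48 h compound treatment (up to 46 uM final) of SW-13 cells grown serum-free; titration curves were fit with a four-parameter logistic model to give IC50 and efficacy.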

[2] = Cellular viability qHTS for adrenocortical cancer (ACC) cell line NCI-H295R (AID 1963990); conditions: CellTiter-Glo ATP luminescence, 48 h; series mostly up to 46.1 µM; also: nearly all actives have a fitted effect of over 60% in size;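 as to activity change, negative = viability loss: 0% = DMSO only wells and -100% = full killing with cytotoxic reference compound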
Summary of the method: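 CellTiter-Glo ATP luminescence, read 48 h after compound addition, measured viability of NCI-H295R adrenocortical cells grown serum-free with ITS. Final concentrations spanned up to 46 uM. Data normalized to DMSO and doxorubicin, fitted for IC50 and maximal response.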
Potency is read from the fitted curve at half-maximal effect.

## O=c1c(-c2ccc(O)cc2)coc2cc(O[C@@H]3O[C@H](CO)[C@@H](O)[C@H](O)[C@H]3O)ccc12
[1]
  activity (max response): -7.43% (inactive)
[2]
  Potency: inactive

## O=C(O)CCCCN(CCc1ccccc1OCc1ccc(CCc2ccccc2)cc1)Cc1ccc(C(=O)O)cc1
[1]
  activity (max response): 9.06% (inactive)
[2]
  Potency: inactive

## CC[N+](C)(CC)CCOC(=O)C(O)(c1ccccc1)C1CCCCC1 (configuration not stated)
[1]
  activity (max response): 7.72% (inactive)
[2]
  Potency: inactive

## CN(CC1(C)CCCO1)S(=O)(=O)c1ccc(Cl)c(S(N)(=O)=O)c1 (configuration not stated)
[1]
  activity (max response): 13.7% (inactive)
[2]
  Potency: inactive

## O=C(O)CCNc1cc(N2CCc3ccccc3CC2)nc(-c2cccnc2)n1
[1]
  activity (max response): -9.23% (inactive)
[2]
  Potency: inactive

## CN/C(=C\[N+](=O)[O-])NCCSCc1csc(CN(C)C)n1
[1]
  activity (max response): 7.35% (inactive)
[2]
  Potency: inactive

## Cc1ccc(O)cc1
[1]
  activity (max response): 11.5% (inactive)
[2]
  Potency: inactive

## NS(=O)(=O)c1cc(C(=O)NN2C[C@H]3[C@H]4CCC(C4)[C@H]3C2)ccc1Cl
[1]
  activity (max response): -7.57% (inactive)
[2]
  Potency: inactive

## COc1ccc(-c2oc3c(CC=C(C)C)c(OC4O[C@H](CO)[C@@H](O)[C@H](O)[C@H]4O)cc(O)c3c(=O)c2OC2O[C@@H](C)[C@H](O)[C@@H](O)[C@H]2O)cc1 (some centres not stated)
[1]
  activity (max response): 7.81% (inactive)
[2]
  Potency: inactive

## CN(C)CCNC(=O)COc1c2cccc1Cc1cccc(c1OCC(=O)NCCN(C)C)Cc1cccc(c1OCC(=O)NCCN(C)C)Cc1cccc(c1OCC(=O)NCCN(C)C)C2
[1]
  activity (max response): 14.5% (inactive)
[2]
  activity change, negative = viability loss: 4.99% [at 9.17 µM] (inactive)

## CCC(C)CNCC(=O)N1CCc2sccc2C1c1cccc(C)n1 (configuration not stated)
[1]
  activity (max response): 11.1% (inactive)
[2]
  Potency: inactive

## C[C@H]1CC2[C@@H]3CCC4=CC(=O)C=C[C@]4(C)[C@@]3(F)[C@@H](O)C[C@]2(C)[C@@]1(O)C(=O)CO (some centres not stated)
[1]
  activity (max response): -7.86% (inactive)
[2]
  Potency: inactive

## Cc1c(CN2CCN(C(=O)[C@H](C)O)CC2)sc2c(N3CCOCC3)nc(-c3cnc(N)nc3)nc12
[1]
  Potency: 0.631 µM (active)
[2]
  Potency: 398 nM (active)

## CO/N=C1\CN(c2nc3c(cc2F)c(=O)c(C(=O)O)cn3C2CC2)CC1CN (configuration not stated)
[1]
  activity (max response): -3.25% (inactive)
[2]
  Potency: inactive

## CCc1ccc(/C=C2/SC(=S)NC2=O)cc1
[1]
  Potency: 25.1 µM (active)
[2]
  Potency: 17800 nM (active)

## CC(C)CCOC(=O)c1ccc(N(C)C)cc1
[1]
  activity (max response): 5.28% (inactive)
[2]
  Potency: inactive

## COc1ccc(CCN(C)CCCC(C#N)(c2ccc(OC)c(OC)c2)C(C)C)cc1OC (configuration not stated)
[1]
  activity (max response): -2.85% (inactive) and -16.8% (inactive)
[2]
  Potency: inactive

## O=c1[nH]nc2c3c(cccc13)NC(CN1Cc3ccccc3C1)=N2
[1]
  activity (max response): -23.2% (inactive)
[2]
  Potency: inactive

## C[C@@H]1O[C@@H](O[C@@H]2\C=C/C=C\C=C/C=C\C[C@H](C)OC(=O)/C=C\[C@H]3O[C@@H]3C[C@H](O)C[C@]3(O)C[C@@H](O)[C@@H](C(=O)O)[C@H](C2)O3)[C@H](O)[C@H](N)[C@@H]1O
[1]
  activity (max response): 8.59% (inactive)
[2]
  Potency: inactive

## OC(C#CCN1CCCC1)(c1ccccc1)c1ccccc1
[1]
  activity (max response): -0.545% (inactive)
[2]
  Potency: inactive

## COc1ccnc2c1CCCCC2S(=O)c1nc2ccccc2[nH]1 (configuration not stated)
[1]
  activity (max response): 4.45% (inactive)
[2]
  Potency: inactive

## C/C=C(/C(=C/C)c1ccc(O)cc1)c1ccc(O)cc1
[1]
  Potency: 14.1 µM (active)
[2]
  Potency: 23.1 µM (active) and 6.31 µM (active)

## [O-][n+]1ccccc1SSc1cccc[n+]1[O-]
[1]
  Potency: 1.59 µM (active)
[2]
  Potency: 89.3 nM (active)

## Oc1cn2c(n1)Nc1ccc(Cl)c(Cl)c1C2
[1]
  activity (max response): 11.3% (inactive)
[2]
  Potency: inactive

## CCN(CCCCOC(=O)c1ccc(OC)c(OC)c1)C(C)Cc1ccc(OC)cc1 (configuration not stated)
[1]
  activity (max response): -18.6% (inactive)
[2]
  Potency: inactive

## CCN(CC)CCOC(=O)C(c1ccccc1)c1ccccc1
[1]
  activity (max response): 0.334% (inactive)
[2]
  Potency: inactive

## CCC(=O)O[C@]1(C(=O)CO)CC[C@H]2[C@@H]3CCC4=CC(=O)CC[C@]4(C)[C@H]3CC[C@@]21C
[1]
  activity (max response): 7.43% (inactive)
[2]
  Potency: inactive

## C[C@@]12CCC[C@H]1[C@@H]1CC[C@H]3C[C@@H](O)CC[C@]3(C)[C@H]1CC2
[1]
  activity (max response): -0.85% (inactive)
[2]
  Potency: inactive

## CC(C)Cc1ccc(C(C)C(=O)OCc2ccccn2)cc1 (configuration not stated)
[1]
  activity (max response): 14% (inactive)
[2]
  Potency: inactive

## CC(C)C(N)C(=O)OCC(CO)OCn1cnc2c(=O)[nH]c(N)nc21 (configuration not stated)
[1]
  activity (max response): -23% (inactive)
[2]
  Potency: inactive

## Cn1c(-c2ccccc2C(F)(F)F)nnc1C12CCC(c3noc(C4CC(F)(F)C4)n3)(CC1)CC2
[1]
  activity (max response): -6.22% (inactive)
[2]
  Potency: inactive
